Among all 5,500 compounds or so, about 2,000 (36%) were called active. About 18% were inconclusive and are not listed. No stated cut-off is given here; in the data, active means normalized growth mostly below about 0.91 (no sharp cut-off); inconclusive means no clear call, values can overlap the other calls; inactive means mostly above about 0.92. The list shows a part of the results.
Assay: chemical genetic growth profiling, strain panel (AID 1159580);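 further: tested at 20 µM; growth read once vehicle control cultures reached saturation at 30 °C; 1 = growth at the plate median or of vehicle wells; lower values mean less growth of the strain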
Conditions: growth OD
[1] = S. cerevisiae deletion strains, locus YAL013W, strain DEP1, hits give low values
[2] = S. cerevisiae deletion strains, locus YBR229C, strain ROT2, hits give low values
[3] = S. cerevisiae deletion strains, locus YDL101C, strain DUN1, hits give low values
[4] = S. cerevisiae deletion strains, locus YDR150W, strain NUM1, hits give low values
[5] = S. cerevisiae deletion strains, locus YEL061C, strain CIN8, hits give low values
[6] = S. cerevisiae deletion strains, locus YGR078C, strain PAC10, hits give low values
[7] = S. cerevisiae deletion strains, locus YHR030C, strain SLT2, hits give low values
[8] = S. cerevisiae deletion strains, locus YHR087W, strain rtc3, hits give low values
[9] = S. cerevisiae deletion strains, locus YJL187C, strain SWE1, hits give low values
[10] = S. cerevisiae deletion strains, locus YJR043C, strain POL32, hits give low values
[11] = S. cerevisiae deletion strains, locus YJR075W, strain HOC1, hits give low values
[12] = S. cerevisiae deletion strains, locus YLR039C, strain RIC1, hits give low values
[13] = S. cerevisiae deletion strains, locus YLR058C, strain SHM2 (second series), hits give low values
[14] = S. cerevisiae deletion strains, locus YLR085C, strain ARP6, hits give low values
[15] = S. cerevisiae deletion strains, locus YLR262C, strain YPT6, hits give low values
[16] = S. cerevisiae deletion strains, locus YML094W, strain GIM5, hits give low values
[17] = S. cerevisiae deletion strains, locus YMR219W, strain ESC1, hits give low values
[18] = S. cerevisiae deletion strains, locus YMR263W, strain SAP30, hits give low values
[19] = S. cerevisiae deletion strains, locus YNL153C, strain GIM3, hits give low values
[20] = S. cerevisiae deletion strains, locus YNL298W, strain CLA4 (second series), hits give low values
[21] = S. cerevisiae deletion strains, locus YNL322C, strain KRE1, hits give low values
[22] = S. cerevisiae deletion strains, locus YNR030W, strain Alg12, hits give low values
[23] = S. cerevisiae deletion strains, locus YPL055C, strain LGE1, hits give low values
[24] = S. cerevisiae deletion strains, locus YPL241C, strain CIN2, hits give low values
[25] = S. cerevisiae deletion strains, locus YPR135W, strain CTF4, hits give low values
[26] = S. cerevisiae strains, strain wild type, hits give low values
[27] = S. cerevisiae deletion strains, locus YDL134C, strain PPH21, hits give low values

Measured: normalized growth

COc1cccc(NC(=S)NCc2ccco2)c1
inactive: [1] 0.979 | [2] 0.99 | [3] 1.03 | [4] 1.04 | [5] 0.979 | [6] 1.01 | [7] 0.88 | [8] 0.977 | [9] 0.984 | [10] 1.01 | [11] 1 | [12] 0.976 | [13] 0.984 | [14] 0.884 | [15] 0.97 | [16] 0.963 | [17] 0.992 | [18] 1.04 | [19] 1 | [20] 1.01 | [21] 0.994 | [22] 0.986 | [23] 0.976 | [24] 0.97 | [25] 0.956 | [26] 0.996

CCN(C(=S)Nc1ccc(OC)cc1)c1ccccc1
inactive: [1] 1 | [2] 1.02 | [3] 1.01 | [27] 1.01 | [4] 0.917 | [5] 1 | [6] 0.989 | [7] 1.12 | [8] 1.01 | [9] 1.01 | [10] 1.01 | [11] 1 | S. cerevisiae deletion strains, locus YKL190W, strain CNB1, hits give low values 1.02 | [12] 0.921 | [13] 1.03 | [14] 0.976 | [15] 0.985 | [16] 1 | [17] 1.02 | [18] 1.01 | [19] 0.988 | [20] 0.99 | [21] 1.02 | [22] 0.992 | [23] 0.89 | [24] 0.999 | [25] 0.884

CC(Oc1ccc(Cl)cc1Cl)C(=O)NNC(=S)Nc1ccccc1 (centres undefined)
inactive: S. cerevisiae deletion strains, locus YAR019C, strain CDC15, hits give low values 0.983 | S. cerevisiae deletion strains, locus YBL105C, strain PKC1, hits give low values 0.978 | S. cerevisiae deletion strains, locus YBR135W, strain CKS1, hits give low values 0.982 | S. cerevisiae deletion strains, locus YBR136W, strain MEC1, hits give low values 0.98 | S. cerevisiae deletion strains, locus YBR160W, strain CDC28, hits give low values 0.975 | S. cerevisiae deletion strains, locus YDL017W, strain CDC7, hits give low values 0.986 | S. cerevisiae deletion strains, locus YDL028C, strain MPS1, hits give low values 0.977 | [3] 0.973 | S. cerevisiae deletion strains, locus YDL108W, strain KIN28, hits give low values 0.959 | S. cerevisiae deletion strains, locus YDL132W, strain cdc53, hits give low values 0.968 | S. cerevisiae deletion strains, locus YDL214C, strain PRR2, hits give low values 0.984 | S. cerevisiae deletion strains, locus YDR052C, strain DBF4, hits give low values 0.991 | S. cerevisiae deletion strains, locus YDR054C, strain cdc34, hits give low values 0.982 | S. cerevisiae deletion strains, locus YDR226W, strain ADK1, hits give low values 0.981 | S. cerevisiae deletion strains, locus YDR477W, strain SNF1, hits give low values 0.994 | S. cerevisiae deletion strains, locus YER123W, strain YCK3, hits give low values 0.983 | S. cerevisiae deletion strains, locus YER133W, strain GLC7, hits give low values 0.966 | S. cerevisiae deletion strains, locus YFL009W, strain cdc4, hits give low values 0.976 | S. cerevisiae deletion strains, locus YFL029C, strain CAK1, hits give low values 0.981 | S. cerevisiae deletion strains, locus YFR003C, strain YPI1, hits give low values 0.981 | S. cerevisiae deletion strains, locus YFR019W, strain FAB1, hits give low values 0.964 | S. cerevisiae deletion strains, locus YFR028C, strain CDC14, hits give low values 0.974 | S. cerevisiae deletion strains, locus YGR040W, strain KSS1, hits give low values 0.965 | S. cerevisiae deletion strains, locus YGR052W, strain FMP48, hits give low values 0.982 | S. cerevisiae deletion strains, locus YGR092W, strain DBF2, hits give low values 0.905 | [7] 0.974 | S. cerevisiae deletion strains, locus YHR079C, strain IRE1, hits give low values 1.01 | S. cerevisiae deletion strains, locus YHR082C, strain KSP1, hits give low values 1.03 | S. cerevisiae deletion strains, locus YHR205W, strain SCH9, hits give low values 0.906 | S. cerevisiae deletion strains, locus YIL147C, strain SLN1, hits give low values 0.97 | S. cerevisiae deletion strains, locus YJL095W, strain BCK1, hits give low values 0.927 | S. cerevisiae deletion strains, locus YJL128C, strain PBS2, hits give low values 0.943 | S. cerevisiae deletion strains, locus YJL157C, strain FAR1, hits give low values 0.973 | S. cerevisiae deletion strains, locus YJR016C, strain ILV3, hits give low values 0.971 | S. cerevisiae deletion strains, locus YJR066W, strain TOR1 (second series), hits give low values 0.94 | S. cerevisiae deletion strains, locus YJR066W, strain TOR1, hits give low values 1.01 | S. cerevisiae deletion strains, locus YKL048C, strain ELM1, hits give low values 0.974 | S. cerevisiae deletion strains, locus YKL067W, strain YNK1, hits give low values 0.966 | S. cerevisiae deletion strains, locus YKL101W, strain HSL1, hits give low values 0.957 | S. cerevisiae deletion strains, locus YKL193C, strain SDS22, hits give low values 0.977 | S. cerevisiae deletion strains, locus YKL203C, strain TOR2, hits give low values 1.02 | S. cerevisiae deletion strains, locus YLR113W, strain HOG1, hits give low values 0.981 | S. cerevisiae deletion strains, locus YLR133W, strain CKI1, hits give low values 0.959 | S. cerevisiae deletion strains, locus YLR403W, strain SFP1, hits give low values 0.908 | S. cerevisiae deletion strains, locus YML070W, strain DAK1, hits give low values 0.98 | S. cerevisiae deletion strains, locus YMR001C, strain CDC5, hits give low values 0.981 | S. cerevisiae deletion strains, locus YMR205C, strain PFK2 (second series), hits give low values 0.968 | S. cerevisiae deletion strains, locus YMR277W, strain FCP1, hits give low values 0.98 | S. cerevisiae deletion strains, locus YNL006W, strain LST8, hits give low values 0.976 | S. cerevisiae deletion strains, locus YNL020C, strain ARK1, hits give low values 0.954 | S. cerevisiae deletion strains, locus YNL161W, strain CBK1, hits give low values 0.984 | S. cerevisiae deletion strains, locus YNL183C, strain NPR1, hits give low values 1.01 | S. cerevisiae deletion strains, locus YNL207W, strain RIO2, hits give low values 0.958 | S. cerevisiae deletion strains, locus YNL222W, strain SSU72, hits give low values 0.973 | S. cerevisiae deletion strains, locus YNL307C, strain MCK1 (second series), hits give low values 0.873 | S. cerevisiae deletion strains, locus YOL078W, strain AVO1, hits give low values 0.972 | S. cerevisiae deletion strains, locus YOL136C, strain PFK27, hits give low values 0.938 | S. cerevisiae deletion strains, locus YOR061W, strain CKA2, hits give low values 0.968 | S. cerevisiae deletion strains, locus YOR119C, strain RIO1, hits give low values 1.03 | S. cerevisiae deletion strains, locus YOR231W, strain MKK1, hits give low values 0.993 | S. cerevisiae deletion strains, locus YOR329C, strain SCD5, hits give low values 0.982 | S. cerevisiae deletion strains, locus YPL031C, strain PHO85, hits give low values 0.995 | S. cerevisiae deletion strains, locus YPL153C, strain RAD53, hits give low values 0.993 | S. cerevisiae deletion strains, locus YPL204W, strain HRR25, hits give low values 0.944 | S. cerevisiae deletion strains, locus YPL209C, strain IPL1, hits give low values 0.98 | S. cerevisiae deletion strains, locus YPL256C, strain CLN2, hits give low values 1.12 | S. cerevisiae deletion strains, locus YPR025C, strain CCL1, hits give low values 0.978 | S. cerevisiae deletion strains, locus YPR106W, strain ISR1, hits give low values 0.977 | S. cerevisiae deletion strains, locus YPR111W, strain DBF20, hits give low values 0.961 | S. cerevisiae deletion strains, strain NNK1, hits give low values 0.973 | S. cerevisiae deletion strains, strain TSCII, hits give low values 0.983

CCC(=O)Oc1ccc(NC(=S)NCCCO)cc1
inactive: [1] 1 | [2] 1 | [3] 0.998 | [27] 0.992 | [4] 1 | [5] 1.01 | [6] 1 | S. cerevisiae deletion strains, locus YGR229C, strain SMI1, hits give low values 1 | [7] 1.05 | [8] 0.999 | [9] 1 | [10] 1 | [11] 1.01 | [12] 0.996 | [13] 1 | [14] 1.04 | [15] 1 | [16] 1.04 | [17] 1 | [18] 1.01 | S. cerevisiae deletion strains, locus YMR307W, strain GAS1, hits give low values 1.04 | [19] 1.01 | [20] 1.01 | [21] 1.01 | [22] 1.02 | S. cerevisiae deletion strains, locus YOL006C, strain TOP1, hits give low values 1.01 | [23] 1.01 | [24] 1.04 | [25] 1.22 | [26] 0.993

— PubChem BioAssay AID1159580 (chemical genetic matrix, 2015)
